Compounds with a hit are over-represented: about 3.2% of the library has one in this group of screens.
Mtb bLac sens – beta-lactam sensitization of Mtb H37Rv, H37Rv | M. tuberculosis H37Rv growth with meropenem, percent inhibition | inhibition, % at 25 µM | 0.27% of 330,000 active | AID 434955, 2010; call rule not given here;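 further: growth measured after seven days incubation then overnight dye step; 0% = bacteria only wells and 100% = bacteria with antibiotic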
SSB-PriA inh – inhibitors of Klebsiella pneumoniae PriA binding to SSB C-terminal tail, primary screen, biochemical, AlphaScreen; AID 1272365, 2023; AlphaScreen SSBct-PriA binding, biotinylated peptide; inhibition, % at 33 µM; 0.6% of 430,000 active; in the data active means inhibition mostly above about 37%, no sharp cut-off; inactive means mostly below about 20%;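 further: plate controls were negative control peptide for no effect and reference peptide for full effect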
Rv3671c protease – Rv3671c serine protease inhibitors, primary screen, biochemical, fluorescence polarization, M. tuberculosis H37Rv; P9WHR9; inhibition, % at 5.96 µM; 0.048% of 320,000 active; in the data active means inhibition above about 38%;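 further: extracellular domain of Rv3671c used as enzyme; 0% = enzyme with DMSO and 100% = no enzyme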
Mtb UGM inh – M. tuberculosis UGM enzyme inhibitors, primary screen, biochemical, fluorescence polarization, single point. UDP-galactopyranose mutase (Mycobacterium tuberculosis (strain ATCC 25618 / H37Rv)), …. purified UGM, fluorescence polarization probe displacement. inhibition, % at 10 µM. 0.06% of 320,000 active; in the data active means inhibition above about 10%, passing the limit was not always enough
Target sequence (P9WIQ1 whole entry, looked up): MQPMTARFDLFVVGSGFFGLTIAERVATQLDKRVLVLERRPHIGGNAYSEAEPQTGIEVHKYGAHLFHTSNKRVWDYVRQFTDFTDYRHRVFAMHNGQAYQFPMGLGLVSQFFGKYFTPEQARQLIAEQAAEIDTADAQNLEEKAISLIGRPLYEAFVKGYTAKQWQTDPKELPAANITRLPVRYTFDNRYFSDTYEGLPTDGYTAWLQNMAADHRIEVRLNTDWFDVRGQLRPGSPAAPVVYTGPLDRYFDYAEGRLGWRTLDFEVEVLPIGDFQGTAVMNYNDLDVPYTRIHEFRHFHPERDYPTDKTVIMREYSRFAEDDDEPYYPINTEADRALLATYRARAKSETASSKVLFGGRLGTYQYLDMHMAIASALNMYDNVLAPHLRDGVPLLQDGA
FBA Mtb inh – Mtb FBA enzyme inhibitors, primary screen, biochemical, fluorescence, strain H37Rv. Fructose-bisphosphate aldolase (Mycobacterium tuberculosis (strain ATCC 25618 / H37Rv)), …. purified M. tuberculosis FBA, fluorescence read-out. inhibition, % at 1 µM. 2.3% of 360,000 active;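 further: 0% = vehicle and 100% = reference inhibitor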
GDH-TPI counter-1 – GDH-TPI coupling enzyme inhibitors, primary screen, artefact control for M. tuberculosis FBA inhibitor project, biochemical, absorbance, full deck; GDH-TPI coupled enzyme counterscreen, NADH absorbance; 1.2% of 360,000 active; inhibition, % at 4.8 µM; in the data active means inhibition above about 30%;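 further: 0% = DMSO wells and 100% = wells lacking the enzyme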
Mtb FBA inh conf – M. tuberculosis aldolase blockers, biochemical, fluorescence, strain H37Rv, confirmation. 78% of 5,600 active. shares compounds with FBA Mtb inh. inhibition, % at 1 µM. purified M. tuberculosis FBA, fluorescence read-out;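 further: 0% = vehicle wells and 100% = reference inhibitor wells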
GDH-TPI counter-2 – GDH-TPI coupling enzyme inhibitors, artefact control for M. tuberculosis FBA inhibitor project, biochemical, fluorescence, high throughput; inhibition, % at 1 µM; 81% of 5,600 active; GDH-TPI coupled enzyme counterscreen; shares compounds with FBA Mtb inh; in the data active means inhibition above about 10%
The depositor's hits bear a star; i = inactive; ? = inconclusive; · = no result given; + = active, no number. Unless noted, no stated cut-off is given here; in the data, active means inhibition above about 27%; inactive means the rest.

SMILES	Mtb bLac sens	SSB-PriA inh	Rv3671c protease	Mtb UGM inh	FBA Mtb inh	GDH-TPI counter-1	Mtb FBA inh conf	GDH-TPI counter-2
Cc1cccc(CN2C(=O)/C(=C\c3ccc(C(=O)NCCCN4CCN(C)CC4)cc3)Oc3ccccc32)c1	98.4	·	-75.5	-0.8	81.0*	5.2	9.8	-3.0
Cc1c(OC(C)C(=O)NCCN2CCOCC2)ccc2c3c(c(=O)oc12)CCCC3 (stereo not given)	0.2	-5.3	-5.9	2.2	34.1*	1.9	50.4*	37.7*
CCOC(=O)C1CCN(C(=O)c2cc3c(s2)-c2ccccc2OC3)CC1	-5.2	-34.2	-13.6	1.6	85.4*	25.7	3.1	-3.2
Cc1ccc(OCC(=O)N(Cc2ccc(N(C)C)cc2)Cc2ccco2)cc1	·	24.0	·	·	·	·	·	·
COc1cc2cc(CN(CCO)S(=O)(=O)c3ccccc3)c(=O)[nH]c2cc1OC	0.5	-8.8	0.8	-2.4	38.0*	37.6*	88.4*	71.1*
CC1CCCN(Cc2c(O)ccc3c(=O)c(-c4nc5ccccc5s4)c(N)oc23)C1 (stereo not given)	99.8	8.5	-6.5	0.0	32.7*	38.7*	136.1*	83.9*
O=C(NNC(=O)c1cc(-c2ccco2)nc2ccccc12)c1ccccc1	-4.4	4.8	-2.3	1.3	49.9*	2.6	67.8*	60.7*
O=c1cc(O)c2ccc(O)cc2o1	-1.7	-10.3	-8.6	-0.5	17.9	9.8	·	·
C/C(=N/NC(=O)c1ccc2c(c1)OCO2)c1ccc(NC(=O)C(F)(F)F)cc1	5.0	·	-2.9	-1.5	-0.2	7.8	·	·
Cc1cc(NC(C)c2ccccc2)n2ncc(-c3ccccc3)c2n1 (stereo not given)	48.5	-15.6	3.1	0.1	33.3*	-7.9	40.8*	29.9*
COc1ccc(-c2ccc(C(=O)Nc3ccccc3C)o2)c([N+](=O)[O-])c1	·	5.0	·	·	·	·	·	·
COc1ccc2[nH]c(-c3ccc(C)cc3)cc(=O)c2c1	-0.1	-17.4	1.6	0.1	44.2*	17.5	+	165.2*
Brc1c(CSc2nncn2-c2ccccc2)nc2ncccn12	-0.5	-12.2	-5.2	1.3	83.3*	18.6	103.2*	74.6*
Cc1cc(OCCN2C(=O)C(C)CNc3ccccc32)ccc1Cl (stereo not given)	·	6.0	·	·	·	·	·	·
COc1cc2[nH]c3c(=O)n(CCN(C(C)C)C(C)C)cnc3c2cc1OC	11.8	-1.0	-2.5	-4.2	55.2*	14.3	5.8	2.1
CCOC(=O)c1ccc(Nc2ncnc3ccc(C)cc23)cc1	-3.8	-10.6	4.0	3.3	2.0	21.4	·	·
CC(C)CNC(=S)N(CCN(C)C)Cc1cc2cc3c(cc2[nH]c1=O)OCCO3	2.0	-27.8	-6.1	1.1	27.4*	15.4	44.7*	38.6*
CC1(C)Oc2cc3oc(=O)ccc3c3c2C2C1CCC(C)(O3)C2O (stereo not given)	·	·	·	·	29.0*	18.8	153.9*	121.4*
CCOc1cc(/C=N/NC(=O)c2ccc(NC(=O)CC)cc2)ccc1OC(=O)c1ccccc1	·	i	·	·	·	·	·	·
COc1ccc(-c2cc(=O)[nH]c(=O)[nH]2)cc1	-2.8	-12.6	-1.7	-2.4	-3.5	17.5	·	·
CCn1cc(/C=C(\NC(=O)c2ccccc2OC)C(=O)NCCCn2ccnc2)c2ccccc21	3.2	13.2	-2.4	0.8	-5.1	24.9	·	·
COc1cccc(C(=O)Nc2cc(C)nn2-c2nc3ccc(F)cc3s2)c1OC	·	-9.0	·	·	·	·	·	·
Cc1cc(-c2nnc(NC(=O)COc3ccc(Cl)cc3Cl)o2)n(C)n1	·	-3.0	·	·	·	·	·	·
CC(OC(=O)c1ccccc1NCCO)C(=O)Nc1ccc(S(=O)(=O)N2CCOCC2)cc1 (stereo not given)	6.5	-24.8	-1.4	0.6	57.3*	1.4	58.0*	53.7*
COc1cc2[nH]c(=O)c(C(=O)NCCCN3CCOCC3)c(O)c2cc1OC	-0.2	-8.6	2.6	0.1	38.6*	14.4	28.9*	17.6*
SMILES	Mtb bLac sens	SSB-PriA inh	Rv3671c protease	Mtb UGM inh	FBA Mtb inh	GDH-TPI counter-1	Mtb FBA inh conf	GDH-TPI counter-2
COC(=O)Nc1c(-c2ccccc2)nc2ccc(C)cn12	-7.4	-11.0	-2.7	3.3	64.9*	2.5	120.3*	115.9*
C=CCc1cccc(C=Nc2cccn3cc(-c4ccccc4)nc23)c1O	4.2	-5.0	1.5	-3.5	39.2*	9.3	+	175.9*
Cn1cc(CC(=O)N2CCN(C(=O)C3CC3c3ccc(F)cc3)CC2)c2ccccc21 (stereo not given)	·	1.0	·	·	·	·	·	·
O=C(c1nc2nc(-c3ccccc3)cc(C(F)(F)F)n2n1)N1CCOCC1	4.2	-0.3	3.7	-1.3	19.3	13.4	·	·
CCCCn1c(N)c(C(=O)NCCN2CCOCC2)c2nc3ccccc3nc21	1.0	3.7	2.8	-2.0	79.7*	11.2	+	+
CC(=O)C(C)Oc1cc(C)cc2oc(=O)c(C)c(C)c12 (stereo not given)	-10.4	-6.4	-0.9	1.7	20.2	4.6	·	·
CCOC(=O)CC(=O)CSc1nc(-c2cccnc2)ccc1C#N	4.7	-5.5	-11.8	-1.9	38.3*	26.1	+	+
O=S(=O)(NCCN1CCC(c2cccs2)CC1)C1CC1	·	4.0	·	·	·	·	·	·
FC(F)(F)c1cccc(NC(=S)NCc2ccccc2)c1	44.1	-28.0	-2.7	0.3	-1.2	-10.6	·	·
Cc1ccc(NC(=S)Nc2ccccn2)cc1C	5.9	-0.7	-5.2	4.3	-2.5	-0.8	·	·
Cc1cc(OCC(=O)NCCCn2ccnc2)c2c(C)c(C)c(=O)oc2c1	-3.8	-1.6	-6.5	0.7	75.5*	3.5	37.6*	29.2*
Cc1cccc(-c2sc(Nc3ccccc3)n[n+]2-c2ccc(F)cc2)c1	5.3	2.1	-2.3	-1.3	-1.2	8.5	·	·
COc1cccc(OCC(=O)Nc2ccc3c(c2)CN(C(=O)c2ccccc2)CC3)c1	·	-3.0	·	·	·	·	·	·
Cn1c(=O)c2cc(NC(=O)NCCc3cccs3)ccc2n1C/C=C/c1ccccc1	·	·	·	·	65.3*	18.1	1.2	-3.5
CSCC[C@H](NC(=O)COc1ccc(Cl)cc1)C(=O)N1CCC2(CC1)NCCc1[nH]cnc12	-2.9	-5.3	9.8	-0.1	59.1*	0.8	119.6*	111.4*
COc1c(OC(C)=O)ccc(/C=C/c2ccc3cccc(OC)c3n2)c1[N+](=O)[O-]	-4.1	19.0	-9.3	0.3	-4.3	26.5	·	·
COc1ccc(CNc2oc(-c3ccccc3)nc2C#N)cc1	?	10.6	-4.2	6.0	91.9*	17.8	94.9*	73.3*
